{"source": "the supplement of paper PMC12636033", "note": "± gives the standard deviation of the averaged measurements. Over roughly 33,000 sequences, “E-score (rank enrichment, -0.5 to 0.5)” has its median near -0.0043; the highest 2% begin near 0.24. What follows is part of a selection rich in the highest values, with near analogues and random picks from the rest."}
{"test_system": "2Sp-muMax20 (muMax20 with two 2,6-bis(methyl)pyridine Cys staples)", "test": "PBM 8-mer E-score (E-score (rank enrichment, -0.5 to 0.5)); higher = stronger preferential binding", "procedure": "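Protein binding microarray (universal PBM chip covering all 10-mers in fixed probe flanks) with chemically synthesized human Max(13-93) bHLH-LZ analogs (not full-length Max) bearing noncanonical residues (hArg, Tha, Aib, Nle at 65) and aromatic Cys staples. Read-out per 8-mer (and its reverse complement): E-score (rank-based enrichment, -0.5 to 0.5) and Z-score of median probe intensity.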"}
{"sequence": "AACGTGAG", "PBM 8-mer E-score": "0.0157 ± 0.023"}
{"sequence": "ACCATGTG", "PBM 8-mer E-score": "0.262 ± 0.03"}
{"sequence": "ACTGAGGG", "PBM 8-mer E-score": "-0.0464 ± 0.034"}
{"sequence": "ATAACATC", "PBM 8-mer E-score": "0.236 ± 0.034"}
{"sequence": "CCCGTGAC", "PBM 8-mer E-score": "-0.0332 ± 0.029"}
{"sequence": "CATAACTA", "PBM 8-mer E-score": "0.0886 ± 0.054"}
{"sequence": "AGCTTATC", "PBM 8-mer E-score": "0.0357 ± 0.093"}
{"sequence": "GCGATGGA", "PBM 8-mer E-score": "-0.138 ± 0.0024"}
{"sequence": "ATAATTAC", "PBM 8-mer E-score": "0.297 ± 0.044"}
{"sequence": "AATCAGGA", "PBM 8-mer E-score": "0.0255 ± 0.037"}
{"sequence": "ACCAATCA", "PBM 8-mer E-score": "-0.0682 ± 0.088"}
{"sequence": "TCATCTAA", "PBM 8-mer E-score": "0.00256 ± 0.03"}
{"sequence": "ATTAATTA", "PBM 8-mer E-score": "0.312 ± 0.065"}
{"sequence": "GTTTACGA", "PBM 8-mer E-score": "0.242 ± 0.027"}
{"sequence": "ATCACTTC", "PBM 8-mer E-score": "0.0342 ± 0.00049"}
{"sequence": "ACCCACGA", "PBM 8-mer E-score": "-0.0222 ± 0.03"}
{"sequence": "CCCGCCCG", "PBM 8-mer E-score": "0.16 ± 0.065"}
{"sequence": "AGTATAAC", "PBM 8-mer E-score": "0.0726 ± 0.034"}
{"sequence": "AATACATA", "PBM 8-mer E-score": "0.139 ± 0.0041"}
{"sequence": "CTTCCGAA", "PBM 8-mer E-score": "-0.23 ± 0.024"}
{"sequence": "AGATATAG", "PBM 8-mer E-score": "0.174 ± 0.0033"}
{"sequence": "AAAGGCCC", "PBM 8-mer E-score": "-0.012 ± 0.043"}
{"sequence": "CAATATTC", "PBM 8-mer E-score": "0.0714 ± 0.068"}
{"sequence": "CAATAACG", "PBM 8-mer E-score": "0.0434 ± 0.0082"}
{"sequence": "AACCCTTC", "PBM 8-mer E-score": "0.0889 ± 0.037"}
{"sequence": "GTCCCCAC", "PBM 8-mer E-score": "0.021 ± 0.043"}
{"sequence": "ATTCTCAA", "PBM 8-mer E-score": "0.123 ± 0.02"}
{"sequence": "ATACAGTG", "PBM 8-mer E-score": "0.248 ± 0.065"}
{"sequence": "ATAACACA", "PBM 8-mer E-score": "0.253 ± 0.075"}
{"sequence": "GAGGCCTA", "PBM 8-mer E-score": "-0.184 ± 0.066"}
{"sequence": "CACCATTA", "PBM 8-mer E-score": "-0.0267 ± 0.11"}
{"sequence": "AAACATAA", "PBM 8-mer E-score": "0.289 ± 0.0052"}
{"sequence": "CCGATCGC", "PBM 8-mer E-score": "0.00661 ± 0.018"}
{"sequence": "CTACAAAA", "PBM 8-mer E-score": "0.0122 ± 0.043"}
{"sequence": "ACTATTAT", "PBM 8-mer E-score": "0.142 ± 0.1"}
{"sequence": "CTATCCTC", "PBM 8-mer E-score": "0.0112 ± 0.011"}
{"sequence": "ATTACCCA", "PBM 8-mer E-score": "0.288 ± 0.037"}
{"sequence": "GCAGATAC", "PBM 8-mer E-score": "0.04 ± 0.079"}
{"sequence": "GACTTGTA", "PBM 8-mer E-score": "0.124 ± 0.17"}
{"sequence": "AAAAAACT", "PBM 8-mer E-score": "0.0474 ± 0.0053"}
{"sequence": "GACATGTA", "PBM 8-mer E-score": "0.217 ± 0.066"}
{"sequence": "ACCTTGAT", "PBM 8-mer E-score": "0.0217 ± 0.046"}
{"sequence": "GATATTAC", "PBM 8-mer E-score": "0.178 ± 0.026"}
{"sequence": "AGGATCAC", "PBM 8-mer E-score": "0.0434 ± 0.0027"}
{"sequence": "TAGCCCAA", "PBM 8-mer E-score": "0.0851 ± 0.013"}
{"sequence": "AGTCGGGC", "PBM 8-mer E-score": "-0.144 ± 0.022"}
{"sequence": "TTAGTCAA", "PBM 8-mer E-score": "-0.0593 ± 0.046"}
{"sequence": "AACCGGAA", "PBM 8-mer E-score": "-0.0983 ± 0.0079"}
{"sequence": "GAGGTACA", "PBM 8-mer E-score": "-0.0106 ± 0.013"}
{"sequence": "CATCACAC", "PBM 8-mer E-score": "0.118 ± 0.035"}
{"sequence": "ATCCCCTA", "PBM 8-mer E-score": "0.282 ± 0.019"}
{"sequence": "ATACATAT", "PBM 8-mer E-score": "0.258 ± 0.0069"}
{"sequence": "CGACGTGC", "PBM 8-mer E-score": "0.00092 ± 0.063"}
{"sequence": "TGCCCCAA", "PBM 8-mer E-score": "0.274 ± 0.016"}
{"sequence": "CACGGACA", "PBM 8-mer E-score": "-0.212 ± 0.011"}
{"sequence": "GGTAGCAA", "PBM 8-mer E-score": "0.163 ± 0.004"}
{"sequence": "CTGGCAAA", "PBM 8-mer E-score": "-0.0382 ± 0.063"}
{"sequence": "CCATATCA", "PBM 8-mer E-score": "0.114 ± 0.071"}
{"sequence": "AAAGTTTA", "PBM 8-mer E-score": "0.206 ± 0.054"}
{"sequence": "CTATCCCC", "PBM 8-mer E-score": "0.0647 ± 0.044"}
{"sequence": "ATGTAGAG", "PBM 8-mer E-score": "0.0603 ± 0.063"}
{"sequence": "GAGAGCAA", "PBM 8-mer E-score": "-0.127 ± 0.12"}
{"sequence": "CACGCGGC", "PBM 8-mer E-score": "0.299 ± 0.034"}
{"sequence": "ACACGTGA", "PBM 8-mer E-score": "0.412 ± 0.034"}
{"sequence": "CAGAGATC", "PBM 8-mer E-score": "-0.137 ± 0.014"}
{"sequence": "AGTGGGTA", "PBM 8-mer E-score": "0.166 ± 0.0072"}
{"sequence": "AAACATGG", "PBM 8-mer E-score": "0.153 ± 0.0082"}
{"sequence": "CGCCCATA", "PBM 8-mer E-score": "0.0508 ± 0.075"}
{"sequence": "AGTTAACA", "PBM 8-mer E-score": "0.145 ± 0.13"}
{"sequence": "CCCCCTTC", "PBM 8-mer E-score": "-0.195 ± 0.12"}
{"sequence": "AAATAGGT", "PBM 8-mer E-score": "0.241 ± 0.0095"}
{"sequence": "CAATTGGG", "PBM 8-mer E-score": "0.136 ± 0.037"}
{"sequence": "CTACTACA", "PBM 8-mer E-score": "0.0934 ± 0.18"}
{"sequence": "GGTATAAA", "PBM 8-mer E-score": "0.134 ± 0.012"}
{"sequence": "CCACACAA", "PBM 8-mer E-score": "0.0212 ± 0.012"}
{"sequence": "ATTGCGCA", "PBM 8-mer E-score": "0.124 ± 0.033"}
{"sequence": "TGATGCCA", "PBM 8-mer E-score": "0.033 ± 0.029"}
{"sequence": "CTCCCCAG", "PBM 8-mer E-score": "0.191 ± 0.064"}
{"sequence": "GGATGACA", "PBM 8-mer E-score": "-0.0339 ± 0.094"}
{"sequence": "CATGATAC", "PBM 8-mer E-score": "0.253 ± 0.048"}
{"sequence": "GTACAGTA", "PBM 8-mer E-score": "0.137 ± 0.034"}
{"sequence": "ACAGACGG", "PBM 8-mer E-score": "-0.07 ± 0.089"}
{"sequence": "ATATCTTC", "PBM 8-mer E-score": "0.294 ± 0.022"}
{"sequence": "CTGCAACC", "PBM 8-mer E-score": "-0.145 ± 0.031"}
{"sequence": "ATACACCC", "PBM 8-mer E-score": "-0.00554 ± 0.027"}
{"sequence": "ATGTAGAA", "PBM 8-mer E-score": "0.246 ± 0.053"}
{"sequence": "ATGGTCCG", "PBM 8-mer E-score": "-0.11 ± 0.052"}
{"sequence": "GGGAATGA", "PBM 8-mer E-score": "0.26 ± 0.057"}
{"sequence": "AATGTGGC", "PBM 8-mer E-score": "0.124 ± 0.005"}
{"sequence": "CTCCCAAA", "PBM 8-mer E-score": "0.143 ± 0.084"}
{"sequence": "ACGTAGAG", "PBM 8-mer E-score": "-0.0148 ± 0.051"}
{"sequence": "CACATCTC", "PBM 8-mer E-score": "-0.00875 ± 0.02"}
{"sequence": "ACGCATAA", "PBM 8-mer E-score": "0.164 ± 0.07"}
{"sequence": "GGTAATTA", "PBM 8-mer E-score": "0.147 ± 0.011"}
{"sequence": "CAATATTA", "PBM 8-mer E-score": "0.19 ± 0.058"}
{"sequence": "CCCATAAG", "PBM 8-mer E-score": "0.182 ± 0.018"}
{"sequence": "ATAATCAT", "PBM 8-mer E-score": "0.27 ± 0.013"}
{"sequence": "ATCACATC", "PBM 8-mer E-score": "0.0931 ± 0.021"}
{"sequence": "CGAACATC", "PBM 8-mer E-score": "0.00373 ± 0.037"}
{"sequence": "CTATATAC", "PBM 8-mer E-score": "0.204 ± 0.022"}
{"sequence": "AGGGGACT", "PBM 8-mer E-score": "-0.0296 ± 0.079"}
{"sequence": "GTACCAAC", "PBM 8-mer E-score": "-0.0554 ± 0.078"}
{"sequence": "AGCATGAA", "PBM 8-mer E-score": "0.174 ± 0.04"}
{"sequence": "CGAATTGA", "PBM 8-mer E-score": "0.141 ± 0.014"}
{"sequence": "CGAGGTTC", "PBM 8-mer E-score": "-0.105 ± 0.037"}
{"sequence": "CATTATAC", "PBM 8-mer E-score": "0.218 ± 0.0061"}
{"sequence": "TACAGGTA", "PBM 8-mer E-score": "0.0603 ± 0.031"}
{"sequence": "CTGCATAC", "PBM 8-mer E-score": "0.0466 ± 0.068"}
{"sequence": "ATACTTTA", "PBM 8-mer E-score": "0.255 ± 0.07"}
{"sequence": "AATCTATC", "PBM 8-mer E-score": "0.061 ± 0.099"}
{"sequence": "CAAAGCGC", "PBM 8-mer E-score": "-0.0804 ± 0.097"}
